Unmarked numbers belong to inactive results.
system: Pseudomonas aeruginosa PA14 dppA1-A5 penta mutant + pBBR5.DppA1 (PA14_58350); assay: respiration area under curve with compound as sole nitrogen source, 24 h (OmniLog AUC (arbitrary units)); higher = more respiration / better utilisation as nitrogen source, active = 2000 or more
Procedure: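 Biolog Phenotype MicroArray plates PM6-PM8: each di/tripeptide is the sole nitrogen source. Tetrazolium reduction was read in the OmniLog for 24 h at 37°C and summarised as area under the respiration curve (arbitrary units). Values below 2000 count as no respiration. Strain is the SBP penta mutant complemented with DppA1 on a plasmid under its native promoter. Lys/His/Cys peptides are excluded.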

| Structure (SMILES) | respiration area under curve |
| --- | --- |
| C[C@H](NC(=O)[C@@H](N)CCC(=O)O)C(=O)O (plate: PM8) | 7690 (active) |
| NC(N)=NCCC[C@H](N)C(=O)N[C@@H](Cc1ccccc1)C(=O)O (plate: PM6) | 7570 (active) |
| N[C@@H](CCC(=O)O)C(=O)N[C@@H](CCC(=O)O)C(=O)O (plate: PM6) | 263 |
| CC(C)C[C@H](NC(=O)CN)C(=O)O (plate: PM6) | 969 |
| CC(C)C[C@H](NC(=O)[C@@H](C)N)C(=O)O (plate: PM8) | 286 |
| N[C@@H](CO)C(=O)N[C@@H](CC(=O)O)C(=O)O (plate: PM8) | 2890 (active) |
| C[C@H](N)C(=O)N[C@H](C(=O)O)[C@@H](C)O (plate: PM6) | 4830 (active) |
| C[C@H](N)C(=O)N[C@@H](CC(=O)O)C(=O)O (plate: PM8) | 9070 (active) |
| C[C@H](N)C(=O)N1CCC[C@H]1C(=O)O (plate: PM6) | 10700 (active) |
| C[C@@H](O)[C@H](N)C(=O)NCC(=O)O (plate: PM7) | 6220 (active) |
| NC(=O)C[C@H](N)C(=O)N[C@@H](CCC(=O)O)C(=O)O (plate: PM6) | 4770 (active) |
| CSCC[C@H](N)C(=O)N[C@@H](CCC(N)=O)C(=O)O (plate: PM7) | 8220 (active) |
| CSCC[C@H](N)C(=O)N[C@@H](Cc1ccc(O)cc1)C(=O)O (plate: PM8) | 780 |
| N[C@@H](CC(=O)O)C(=O)N[C@@H](Cc1c[nH]c2ccccc12)C(=O)O (plate: PM6) | 1340 |
| CSCC[C@H](N)C(=O)N[C@H](C(=O)O)[C@@H](C)O (plate: PM8) | 1950 |
| N[C@@H](CC(=O)O)C(=O)N[C@@H](CCC(=O)O)C(=O)O (plate: PM6) | 437 |
| N[C@@H](Cc1c[nH]c2ccccc12)C(=O)N[C@@H](CC(=O)O)C(=O)O (plate: PM7) | 502 |
| CC(C)C[C@H](NC(=O)[C@@H](N)[C@@H](C)O)C(=O)O (plate: PM7) | 4760 (active) |
| CC[C@H](C)[C@H](NC(=O)[C@H](C)N)C(=O)O (plate: PM8) | 7110 (active) |
| CSCCC(NC(=O)C(N)CC(C)C)C(=O)O (stereo not given) (plate: PM6) | 1220 |

| Structure (SMILES) | respiration area under curve |
| --- | --- |
| C[C@@H](O)[C@H](N)C(=O)N[C@@H](CCC(N)=O)C(=O)O (plate: PM8) | 10400 (active) |
| C[C@H](N)C(=O)N[C@@H](Cc1ccccc1)C(=O)O (plate: PM6) | 6990 (active) |
| C[C@H](N)C(=O)N[C@@H](CO)C(=O)O (plate: PM6) | 8180 (active) |
| NC(Cc1c[nH]c2ccccc12)C(=O)NC(Cc1ccccc1)C(=O)O (stereo not given) (plate: PM7) | 365 |
| CC[C@H](C)[C@H](N)C(=O)N[C@@H](Cc1ccccc1)C(=O)O (plate: PM6) | 1500 |
| N[C@@H](CO)C(=O)N[C@@H](Cc1ccc(O)cc1)C(=O)O (plate: PM7) | 5300 (active) |
| CC(C)[C@H](NC(=O)[C@H](C)N)C(=O)O (plate: PM8) | 7610 (active) |
| N[C@@H](Cc1c[nH]c2ccccc12)C(=O)N[C@@H](Cc1c[nH]c2ccccc12)C(=O)O (plate: PM7) | 477 |
| C[C@H](NC(=O)[C@@H](N)Cc1ccc(O)cc1)C(=O)O (plate: PM7) | 10300 (active) |
| CC(C)C(NC(=O)C1CCCN1)C(=O)O (stereo not given) (plate: PM8) | 5180 (active) |
| NCC(=O)N[C@@H](Cc1c[nH]c2ccccc12)C(=O)O (plate: PM6) | 49.2 |
| C[C@H](N)C(=O)N[C@@H](C)C(=O)N[C@@H](C)C(=O)O (plate: PM8) | 8340 (active) |
| N[C@@H](CO)C(=O)N[C@@H](CO)C(=O)O (plate: PM7) | 6490 (active) |
| CC[C@H](C)[C@H](N)C(=O)NCC(=O)O (plate: PM6) | 2560 (active) |
| CC[C@H](C)[C@H](NC(=O)[C@@H](N)Cc1ccccc1)C(=O)O (plate: PM7) | 7890 (active) |
| N[C@@H](CO)C(=O)N[C@@H](Cc1ccccc1)C(=O)O (plate: PM7) | 6220 (active) |
| CC(C)[C@H](NC(=O)[C@@H](N)Cc1ccccc1)C(=O)O (plate: PM8) | 5720 (active) |
| NC(N)=NCCC[C@H](N)C(=O)N[C@@H](CO)C(=O)O (plate: PM6) | 7830 (active) |
| N[C@@H](CCC(=O)O)C(=O)N[C@@H](CC(=O)O)C(=O)O (plate: PM6) | 19.3 |
| NC(=O)CC[C@H](NC(=O)[C@@H](N)CC(=O)O)C(=O)O (plate: PM8) | 7700 (active) |

Reference: the supplement of paper PMC4206461
